# ROS inducer: ROS inducers in U2OS cancer cells, primary screen, cell-based, H2DCF-DA fluorescence | ROS induction (% of piperlongumine), % at 10 µM | 46,000 tested, 2% active | U2OS ROS induction | AID 624156, 2012; in the data active = ROS induction above about 79%, passing the limit was not always enough;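 note: 0% = DMSO vehicle median and 100% = reference compound median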
# YB-1 expression: inhibitors of YB-1 gene expression, primary screen, cell-based, fluorescence. AID 434959, 2010. U2OS, qRT-PCR YB-1 vs CDIP delta delta Cp, 16 h; active compounds read high; zero = DMSO, each unit about twofold. delta delta Cp (YB-1 minus CDIP) (concentration not given with the values). 30,000 tested, 0.37% active;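 active = delta delta Cp rounded down to an integer at or above 3, about 3 SD of DMSO wells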;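 note: higher means less YB-1 transcript or more CDIP transcript relative to DMSO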
# Numbers without * were called inactive; nt = not tested or not shown. An excerpt weighted towards active compounds, which were near 2.3% of everything screened.
SMILES,ROS inducer,YB-1 expression
O=C(O)c1ccc(CSC2CCCCC2)cc1,-13,nt
Fc1cccc(CSc2nc3ccccc3c3nc4ccccc4n23)c1,1,nt
O=C(CCn1nc(-c2ccccc2)ccc1=O)NC1CC1,2,nt
Cc1nc2ccccc2c(=O)n1/N=C/c1ccsc1,3,nt
C[C@H]1CN([C@@H](C)CO)C(=O)c2cc(NC(=O)CCCCCC(=O)Nc3ccccc3N)ccc2O[C@@H]1CN(C)C(=O)Nc1ccc(F)cc1,108*,0.48
CCC1(C)Cc2nc3nc(SCC(=O)c4ccccc4)n(Cc4ccccc4)c(=O)c3cc2CO1 (configuration not stated),37,nt
Cc1cccc(NC(=O)CSc2nc3c(cc2C#N)C(=O)CC(C)(C)C3)c1,13,nt
CC1CCCC(NC(=O)c2ccc3c(SCC(=O)O)c4c(nc3c2)CCC4)C1C (configuration not stated),-9,nt
C=CCNS(=O)(=O)c1ccc(C)cc1,4,nt
CC(C)NC(=O)Nc1ccc2c(c1)CC(=O)N([C@H](C)CO)C[C@H](C)[C@H](CN(C)Cc1ccc(Oc3ccccc3)cc1)O2,15,0.21
COc1ccc(NC(=O)CC(=O)CSc2ccccc2)cc1,6,0.069
Nc1ncnc(Sc2nc3ccccc3s2)c1[N+](=O)[O-],100*,nt
C[C@@H]1CN([C@H](C)CO)C(=O)c2cc(NC(=O)C3CCCCC3)ccc2O[C@H]1CN(C)S(=O)(=O)c1cn(C)cn1,-8,-0.2
O=c1cc(CSc2nc3ccccc3s2)c2ccccc2[nH]1,2,nt
O=C(O)C1C2C=CC(O2)C1C(=O)Nc1ccc(S(=O)(=O)N2CCc3ccccc32)cc1 (configuration not stated),42,nt
Cc1noc(C)c1S(=O)(=O)N(C)C[C@@H]1Oc2c(NC(=O)c3ccc(-c4nccs4)cc3)cccc2C(=O)N([C@H](C)CO)C[C@@H]1C,43,-0.13
C=CCNC(=O)[C@@H]1[C@H]2C(=O)O[C@H](c3ccccc3)[C@H](c3ccccc3)N2[C@H](c2ccccc2OCCO)[C@@]12C(=O)N(C(=O)OCCOC)c1ccccc12,183*,-0.2
C[C@H](CO)N1C[C@H](C)[C@H](CN(C)C(=O)Nc2ccc(C(F)(F)F)cc2)Oc2ccc(NC(=O)Nc3ccc(F)cc3)cc2C1=O,96*,0.012
COc1ccc(NC(=O)N(C)C[C@@H]2Oc3ccc(NC(=O)Cc4ccccc4)cc3CC(=O)N([C@@H](C)CO)C[C@@H]2C)cc1,-7,-0.027
Cc1ccc2nc(C(F)(F)F)cc(N3CCN(/C=C(/C#N)S(=O)(=O)c4ccccn4)CC3)c2c1,93*,nt
NC(=O)c1cccn1Cc1ccc(Cl)cc1,0,nt
CCOc1ccc(NC(=O)c2cc(-c3ccc(F)cc3)[nH]c2C)cc1,14,nt
CCc1ccc(-c2nc(C(N)=O)c3[nH]c(=O)n(-c4ccccc4)c3n2)cc1,-12,nt
C[C@H]1CN([C@@H](C)CO)C(=O)c2cc(NC(=O)C3CC3)ccc2O[C@H]1CN(C)CC1CC1,-25,13*
COCCOC(=O)N1C(=O)[C@@]2(c3cc(C#CCCO)ccc31)[C@H](c1ccccc1OCCO)N1[C@H](c3ccccc3)[C@H](c3ccccc3)OC(=O)[C@H]1[C@@H]2C(=O)N1CCc2cc(OC)c(OC)cc2C1,95*,-0.078
SMILES,ROS inducer,YB-1 expression
C[C@@H]1CN([C@@H](C)CO)C(=O)c2cccc(NC(=O)c3ccc(-c4nccs4)cc3)c2O[C@@H]1CN(C)Cc1ccc(-c2ccccc2)cc1,67,-0.13
Cc1c2c(nc3c(C(=O)NC4CCCC(C)C4C)cnn13)CCCC2 (configuration not stated),90*,nt
O=c1c2cnn(-c3ccc(Cl)cc3)c2ncn1Cc1ccc(Cl)cc1,-17,nt
CCCCc1nc2sc3c(Cl)ncnc3c2c2c1COC(C)(C)C2,113*,nt
CCOC(=O)CN(C1=NS(=O)(=O)c2ccccc21)c1ccccc1,4,nt
COc1ccc(CC(=O)NCC(C)C)cc1,4,-0.17
S=c1[nH]nc(C2CCCCC2)n1/N=C\c1ccncc1,52,nt
COc1cc(O)c(C(=O)Cc2ccc(Cl)cc2)c(OC)c1,-9,nt
COc1cc(NC(=O)c2ccc(CSC3CCCCC3)cc2)cc(OC)c1OC,135*,nt
COc1ccc2oc(=O)c(-c3nnc(NCc4ccc5c(c4)OCO5)s3)cc2c1,2,nt
CC(C(=O)O)c1ccc(C(=O)c2cccs2)cc1 (configuration not stated),-19,6.9*
COCCOC(=O)N1C(=O)[C@@]2(c3cc(C#CC4(O)CCCCCC4)ccc31)[C@H](C(=O)N1CCN(c3ncccn3)CC1)[C@H]1C(=O)O[C@H](c3ccccc3)[C@H](c3ccccc3)N1[C@@H]2c1ccccc1OCCO,84*,0.036
O=c1c2ccccc2nc(SCc2cccc3nsnc23)n1-c1ccccc1,5,nt
COc1ccc(NC(=O)COc2ccccc2[N+](=O)[O-])cc1Cl,-3,nt
CC(C)=CCOc1c2ccoc2cc2oc(=O)ccc12,0,-0.35
C[C@@H]1CN([C@@H](C)CO)C(=O)c2cc(NC(=O)Nc3ccc(C(F)(F)F)cc3)ccc2O[C@H]1CN(C)C(=O)Nc1ccc(F)cc1,-4,-0.012
CCN(CC)C(=S)Sc1ncnc2sc3c(c12)CCCC3,92*,-0.089
COc1ccc(S(=O)(=O)NCC23CC4CC(CC(C4)C2)C3)cc1,4,nt
COc1cc(NC(=O)COc2ccccc2[N+](=O)[O-])ccc1NC(=O)c1cccs1,132*,nt
C[C@H]1CN([C@@H](C)CO)C(=O)c2cccc(NC(=O)c3nc4ccccc4s3)c2O[C@H]1CN(C)Cc1ccc(C(=O)Nc2ccccc2N)cc1,172*,0.19
O=C(NCCOc1ccccc1)c1ccc(=O)[nH]c1,-8,nt
C=CCn1c(SCc2ccc(C#N)cc2Cl)nnc1-c1cccc(OC)c1,-16,nt
COc1ccc(S(=O)(=O)Nc2ccc3c(c2)C(=O)N([C@@H](C)CO)C[C@@H](C)[C@H](CN(C)S(=O)(=O)c2ccc(F)cc2)O3)cc1,2,0.1
COc1ccc([C@@H]2O[C@@H](c3ccc(OC)c(OC)c3)[C@@H](C)[C@@H]2C)cc1OC,-3,0.81
C[C@@H]1CCCCO[C@@H](CN(C)S(=O)(=O)c2ccccc2)[C@@H](C)CN([C@H](C)CO)C(=O)c2cc(NS(=O)(=O)c3ccc(F)cc3)ccc2O1,206*,-0.26
COC(=O)CN1C=C(C(=O)OC)C(c2ccc(Cl)cc2)C(C(=O)OC)=C1,-7,nt
Fc1ccc(CN(C(=S)Nc2ccccc2F)C2CCCCC2)cc1,-7,nt
O=C(NCC(O)CO)[C@]1(CCS(=O)(=O)c2ccccc2)N=C(c2ccc(OCCCO)cc2)O[C@@H]1c1ccccc1 (some centres not stated),24,0.55
C[C@@H]1CN([C@@H](C)CO)C(=O)c2cccc(NC(=O)c3nc4ccccc4s3)c2O[C@H]1CN(C)S(=O)(=O)c1ccc(Cl)cc1,80*,-0.055
CC(=O)N(CCc1ccccc1)C1CC(=O)N(c2ccccc2)C1=O (configuration not stated),-3,nt
